Only some compounds are listed: those with a hit (about 9.3% of all), similar ones and a draw of the others.
HCV inhibitor: HCV inhibition | hit rate 3.4% among 340,000 | Huh7.5.1 HCVcc-Cre infection, luciferase reporter, 44 h | Potency, µM (top dose mostly 41.8 µM), without a hit: top-dose activity change, negative = inhibition, hits mostly inhibitors; note: potency is the fitted concentration of half-maximal effect
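Infectious HCVcc-Cre (~0.5 moi) was added to cells just after compound, with cells seeded 4 h earlier at 1,000 per well. Luciferase activity after 44 h culture reported infection; substrate was incubated 15 min at room temperature before reading.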
HCMV antiviral: blocks human cytomegalovirus replication | HFF cells, HCMV-luciferase reporter, 72 h; stronger effect = lower value | activity change, negative = inhibition, % at 57.5 µM | hit rate 4.5% among 410,000 | AID 1259415; in the data active = activity change below about -60%; inconclusive = no clear call, values can overlap the other calls; inactive = above about -39%
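Two-dose cell screen: HFF monolayers treated with compounds and infected with luciferase-expressing HCMV at 1 PFU/cell, 72 h at 37C, then lysed for luciferase measurement.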
FMDV inh: blocks foot and mouth disease virus. FMDV antiviral cell-based qHTS. Potency, µM (doses to about 57.9 µM), inactives show at the highest dose activity change, negative = inhibition, hits mostly inhibitors. hit rate 1.2% among 410,000; calls by dose curve; tested in HEK293T cells; note: read-out not given here; potency is the fitted concentration of half-maximal effect; nearly all actives have a fitted effect of over 45% in size
VACV mCherry inh: vaccinia inhibition (mCherry reporter). Potency, µM (series often up to 36.5 µM), without a hit: top-dose activity change, negative = inhibition, most hits filed as inhibitors. hit rate 0.63% among 310,000. Vaccinia virus mCherry reporter infection, fluorescence; calls by dose curve; tested in A549 cells; note: potency is the fitted concentration of half-maximal effect; nearly all actives have a fitted effect of over 35% in size
Sm TGR inh: blocks Schistosoma mansoni thioredoxin glutathione reductase | Q962Y6 | purified TGR, DTNB reduction, TNB absorbance 405 nm | Potency, µM (highest dose often 114 µM), for inactives: at the top dose activity change, negative = inhibition, hits mostly inhibitors | hit rate 3% among 360,000; note: potency is the fitted concentration of half-maximal effect; nearly all actives have a fitted effect of over 60% in size
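First, TGR (20 nM dispensed) and NADPH were mixed with compound. Second, a 15 min room-temperature incubation followed. Third, further NADPH and then DTNB were added to start the reaction. Finally, TNB absorbance was monitored kinetically.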
VACV Venus inh: vaccinia inhibition (Venus reporter). Vaccinia virus Venus reporter expression, fluorescence. Potency, µM (top dose mostly 36.5 µM), inactives show at the top dose activity change, negative = inhibition, hits mostly inhibitors. hit rate 0.46% among 330,000; calls by dose curve; tested in A549 cells; note: potency is the fitted concentration of half-maximal effect; nearly all actives have a fitted effect of over 30% in size
The depositor's hits bear a star; ! = repeats disagree; [ ] = remark or other dose. Unless noted, calls come from the whole dose curve; as a rule, active = well fitted curve in the direction sought with a large enough effect; inconclusive = small, poorly fitted or top-dose-only effect, or another doubt; inactive = no such curve, though single readings can be large; an effect the other way counts as inactive or inconclusive. % is set by controls: 0 for no effect and ±100 for the full control effect.

`CC1(C)CC(=O)C=C(c2cccc(Br)c2)C1` gave HCV inhibitor -23%, HCMV antiviral -64*, FMDV inh -3%, VACV mCherry inh inactive, Sm TGR inh -16% and VACV Venus inh -9%.
CCCCCCCCN1C(=O)[C@H](CC(=O)N2CCN(C(=O)OCC)CC2)C[C@@]2(C(=O)OC)CC(C)(C)CC=C12 was read as HCMV antiviral 6, FMDV inh inconclusive, VACV mCherry inh inactive and VACV Venus inh inconclusive.
Cc1ccc(-n2c(O)c(/C=N/Nc3ccc(S(=O)(=O)N4CCOCC4)cc3[N+](=O)[O-])c3ccccc3c2=O)c(C)c1 was read as HCV inhibitor 11µM*, HCMV antiviral -98*, FMDV inh 10µM*, VACV mCherry inh inactive, Sm TGR inh -4% and VACV Venus inh -30%.
`Cc1ccc(-c2ccc(/C=N\NC(=O)C3C(=O)NCC3c3ccccc3)o2)cc1Cl` (configuration not stated) gave HCV inhibitor 8.9µM*, HCMV antiviral 30, FMDV inh -7%, VACV mCherry inh inconclusive, Sm TGR inh inconclusive and VACV Venus inh inconclusive.
Screening CSc1ncccc1C(=O)N1CCc2nnc(C(NC(=O)c3ccoc3)C(C)C)n2CC1 (configuration not stated) returned FMDV inh -12%, VACV mCherry inh inactive and VACV Venus inh -8%.
`O=C(Oc1c(CN2CCOCC2)cc(Cl)c2cccnc12)c1cccs1` gave HCV inhibitor inconclusive, HCMV antiviral -98*, FMDV inh -17%, VACV mCherry inh inconclusive, Sm TGR inh inconclusive and VACV Venus inh inconclusive.
Screening CCN(CC)S(=O)(=O)c1ccc(/C=C/C(=O)Nc2cccc(F)c2)cc1 returned HCV inhibitor 13µM*, HCMV antiviral inconclusive, FMDV inh inconclusive, VACV mCherry inh inactive, Sm TGR inh 1% and VACV Venus inh -15%.
For CCC1CCc2c(c3ccccc3[nH]c2=O)O1 (configuration not stated) the results were HCV inhibitor -15%, HCMV antiviral -14, FMDV inh -11%, VACV mCherry inh -28%, Sm TGR inh -16% and VACV Venus inh -14%.
For CCOC(=O)N1CCN(Cc2c(O)ccc3ccccc23)CC1 the results were HCV inhibitor 13%, HCMV antiviral 14, FMDV inh 0%, VACV mCherry inh inconclusive, Sm TGR inh 0.28µM* and VACV Venus inh -6%.
For CCc1cccc2c(C(=O)CSc3nnc(C4CC4)o3)c[nH]c12 the results were HCV inhibitor 5.6µM*, HCMV antiviral -6, FMDV inh -15% and Sm TGR inh -3%.
`CCOCc1nnc(NC(=O)COC)s1` gave HCV inhibitor -4%, HCMV antiviral 19, FMDV inh 16% and Sm TGR inh 2%.
CCOC(=O)Cc1ccc(NC(=O)c2ccccc2Br)cc1 was read as HCV inhibitor -3%, HCMV antiviral 33, FMDV inh 45%, VACV mCherry inh -14% and VACV Venus inh -7%.
For CC(=O)Nc1ccc(S(=O)(=O)N2CCC(C(=O)c3ccc(Cl)cc3)CC2)cc1 the results were HCV inhibitor inconclusive, HCMV antiviral -63*, FMDV inh -25%, VACV mCherry inh inactive, Sm TGR inh -11% and VACV Venus inh 0%.
For COc1ccc(OC)c(NC(=O)CS(=O)(=O)Cc2nc(-c3ccccc3C)oc2C)c1 the results were HCV inhibitor inconclusive, HCMV antiviral 22, FMDV inh -22%, VACV mCherry inh -7%, Sm TGR inh inconclusive and VACV Venus inh -13%.
`CCOc1ccc(NC(=O)C(C)n2c(=O)cc(C)c3c(C)nn(-c4ccccc4)c32)cc1` (configuration not stated) gave HCMV antiviral 2, FMDV inh 11%, VACV mCherry inh -12%, Sm TGR inh 5% and VACV Venus inh -8%.
Screening Cc1ccc(N(Cc2cc(=O)[nH]c3ccccc23)C(=O)C(C)C)cc1 returned HCV inhibitor -10%, HCMV antiviral inconclusive, FMDV inh -18%, VACV mCherry inh inactive, Sm TGR inh 0% and VACV Venus inh -12%.
For CN1CCN(C(c2ccc(F)cc2)c2ccc3cccnc3c2O)CC1 (configuration not stated) the results were HCV inhibitor 10% and FMDV inh -4%.
`OCC#Cc1ncc(C(F)(F)F)cc1Cl` gave HCV inhibitor inconclusive, HCMV antiviral 7, FMDV inh -17%, VACV mCherry inh inactive, Sm TGR inh 45µM* and VACV Venus inh -3%.
Screening COc1ccc(NC(=O)CCC2CCCCC2)cc1S(=O)(=O)N1CCCCC1 returned HCV inhibitor inconclusive, HCMV antiviral -82*, FMDV inh -12%, VACV mCherry inh inconclusive, Sm TGR inh 16% and VACV Venus inh -25%.
`Nc1nonc1OCCc1ccccc1` gave HCV inhibitor 4%, HCMV antiviral 14, FMDV inh 35%, Sm TGR inh 4% and VACV Venus inh -6%.
O=[N+]([O-])c1cnn(-c2nc(-c3ccccc3)cc(C(F)(F)F)n2)c1 was read as HCV inhibitor inconclusive, HCMV antiviral -76*, FMDV inh -17%, VACV mCherry inh -5%, Sm TGR inh 2% and VACV Venus inh -8%.
COc1cc2c(c(OC)c1OC)-c1ccc(OC)c(=O)cc1C(NC(C)=O)CC2 (configuration not stated) was read as HCV inhibitor 10%, HCMV antiviral -87*, FMDV inh -5%, VACV mCherry inh -29%, Sm TGR inh -7% and VACV Venus inh inconclusive.

Assay outcomes as filed in PubChem BioAssay.
